Here are results for 94 compounds from PubChem BioAssay AID1422 (Emory University Molecular Libraries Screening Center, 2008).

“And” between values parts separate entries of the source, which are not always exact repeats. Equal entries are not always repeated. The campaign covered roughly 260,000 compounds. About 1,300 (0.5%) were called active.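 The calls were made as follows: active = percent inhibition above 40 after rounding to a whole number; inactive = the rest.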 The full list was thinned out, with actives kept by preference. Some compounds were tested as several samples or in several runs, with calls that do not always agree.

Prostaglandin E2 receptor EP2 subtype (Homo sapiens), sequence (P43116 whole entry, looked up): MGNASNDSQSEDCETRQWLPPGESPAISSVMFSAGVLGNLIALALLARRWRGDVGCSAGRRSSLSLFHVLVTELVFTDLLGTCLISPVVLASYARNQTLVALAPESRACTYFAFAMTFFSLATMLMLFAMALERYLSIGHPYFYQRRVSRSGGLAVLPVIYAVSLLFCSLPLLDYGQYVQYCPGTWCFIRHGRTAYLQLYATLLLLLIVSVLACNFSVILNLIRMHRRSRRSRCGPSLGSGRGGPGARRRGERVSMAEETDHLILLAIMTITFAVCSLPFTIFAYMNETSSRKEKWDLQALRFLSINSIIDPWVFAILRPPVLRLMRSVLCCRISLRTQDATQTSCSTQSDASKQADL

The assay addresses Prostaglandin E2 receptor EP2 subtype (Homo sapiens) (UniProt P43116). Briefly: human EP2 receptor antagonists, primary screen, TR-FRET cAMP, C6 glioma cells (AID 1422).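 Also: rat C6 glioma host cells with rolipram phosphodiesterase inhibitor present; the protocol text gives 20 µM as final concentration.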 Conditions: C6 glioma cells expressing human EP2, cAMP TR-FRET; at 25 µM; stronger effect = higher value; cells stimulated with saturating PGE2.
With `OC(CN1CCC(O)(c2cccc(C(F)(F)F)c2)CC1)c1ccccc1` (centres undefined), the inhibition (as a rule, the change of the read-out against control, counted positive when it falls) is 5.58% (inactive). Consider `Cc1ccc(C)c2[nH]c(=O)c(C(c3nnnn3Cc3ccc(F)cc3)N3CCc4ccccc4C3)cc12` (centres undefined), for which the inhibition was 6.97% (inactive).

As to `CC(C)(C)NCC(O)COc1cccc2[nH]c(=O)[nH]c12` (centres undefined), the inhibition is 13.5% (inactive) and 12.7% (inactive). Consider `Cc1ccc(CNS(=O)(=O)c2cccc(S(=O)(=O)N3CCCC3)c2)cc1`, for which the inhibition was 10.8% (inactive). With `Cc1ccc(NC(=O)CSc2nnc(-c3ccncc3)n2C2CCCCC2)c(C)c1`, the inhibition was 15.8% (inactive). `NC1(C(=O)OCc2ccccc2)CCCC1`: the inhibition was 42.6% (active). The figure for `COc1ccc(NC(=O)CSc2nnc3c4c5c(sc4ncn23)CC(C)CC5)cc1` (centres undefined) is 46.8% (active); for `Cc1ccc2nc(-c3ccc(SCC(=O)Nc4cc(C)on4)nc3)[nH]c2c1` it is 64.2% (active) and 20.1% (inactive).

As for `CCCc1[nH]nc2c1C(c1c(C)nn(-c3ccccc3)c1Cl)C(C#N)=C(N)O2` (centres undefined), the inhibition is 25.4% (inactive).

Consider `COC(=O)c1ccccc1NC(=O)CSc1nnnn1C`, for which the inhibition is 9.91% (inactive) and 10.9% (inactive). For `ClC(Cl)(Cl)C(N1CCN(c2ccccc2)CC1)N1CCN(c2ccccc2)CC1` the value was 46.7% (active); for `CC(Nc1nc(N2CCN(CCO)CC2)nc2ccccc12)c1ccccc1` (centres undefined), 7.4% (inactive); for `CCn1cc(C(=O)N[C@@H](C)Cn2nnc3ccccc32)c(=O)c2ccc(C)nc21`, 9.07% (inactive).

Consider `COc1ccc(N(Cc2cc3cc(OC)ccc3[nH]c2=O)S(C)(=O)=O)cc1`, for which the inhibition was 6.17% (inactive).

Turning to `COc1ccc(NS(=O)(=O)c2ccc(NC(=S)NC(=O)/C=C/c3ccc(C)cc3)cc2)nn1`, the inhibition is 63.2% (active). `COc1ccc(C2(O)CCN(CCN3CCCCC3)CC2)c(OC)c1`: the inhibition is 12.5% (inactive). As for `O=C(Nc1cccnc1)c1ccc(Cl)c([N+](=O)[O-])c1`, the inhibition was 3.46% (inactive).

For `O=c1[nH]c2cc3c(cc2cc1CN(Cc1cccnc1)S(=O)(=O)c1ccc(Cl)cc1)OCCO3`, the inhibition is 19.4% (inactive). Take `O=C(O)c1nn(-c2ccc(Cl)cc2)c2c1C(=O)c1ccccc1C2=O`: the inhibition was 42.4% (active). The figure for `CC1CCCCN1C(=O)CSc1nc(-c2ccccc2)cc(C(F)(F)F)n1` (centres undefined) is 12.9% (inactive); for `O=[N+]([O-])c1cc([N+](=O)[O-])c2cccnc2c1O` it is 7.12% (inactive); for `CC(C)(C)NC(=O)Cn1nc(-c2nccc3ccccc23)oc1=O` it is 2.81% (inactive). Regarding `Cc1cc(C(=O)NCCc2ccc(Cl)cc2)n(-c2ccccc2)n1`, the inhibition was 6.8% (inactive). For the compound `COc1ccc(NS(=O)(=O)c2ccc(NC(=O)C(C)(C(F)(F)F)C(F)(F)F)cc2)nn1`, the inhibition is 14.1% (inactive). With `CC(=O)Nc1ccc(-c2csc(NC=C3C(=O)OC(C)(C)OC3=O)n2)cc1`, the inhibition was 2.63% (inactive). On to `COc1ccc(C(=O)O/N=C(\N)Cc2ccc(Cl)cc2Cl)cc1OC`, for which the inhibition is 14.2% (inactive).

Consider `CCOc1ccc(-n2nnnc2SCC(=O)Nc2ccc(C)c(NC(=O)CC)c2)cc1`, for which the inhibition was 10.6% (inactive). The figure for `CS(=O)(=O)c1ccc(Cl)c(NC(=O)Nc2ccccc2)c1` is 6.72% (inactive); for `CCOc1ccc(OCC)c(NC(=O)CSc2nc3cc4c(cc3cc2C)OCO4)c1` it is 15.2% (inactive). With `Cc1ccc(-c2nc(C)sc2CC(=O)O)cc1`, the inhibition is 8.08% (inactive). For `CC(NC(=O)Nc1ccccc1)C(c1cccs1)N1CCN(c2ccccc2)CC1` (centres undefined) the value was 6.9% (inactive); for `COc1ccccc1CNC(=O)C1CCN(c2cnccn2)CC1`, 9.64% (inactive).

As to `O=C(c1ccc([N+](=O)[O-])cc1)[C@@H](Br)[C@@H](Br)c1ccnc2ccccc12`, the inhibition is 99.4% (active).

Consider `Cc1ccc(SCCC(=O)Nc2cc(C)on2)cc1`, for which the inhibition was 1.47% (inactive). Take `Nc1nc(SCc2ccc([N+](=O)[O-])cc2)c2ncn(C3OC(CO)C(O)C3O)c2n1` (centres undefined): the inhibition was 9.89% (inactive). As for `COc1ccc(Cc2nnc(NC(=O)Cc3ccc(Cl)cc3)s2)cc1OC`, the inhibition was 9.47% (inactive). As for `Cc1ccc2cc(CN(Cc3cccs3)Cc3nnnn3Cc3ccco3)c(=O)[nH]c2c1`, the inhibition was 12.8% (inactive).

For the compound `COC(=O)c1c(NC(=O)Cc2cccs2)sc(C(=O)Nc2cccc(Cl)c2)c1C`, the inhibition was 8.6% (inactive). Turning to `COc1ccc2c(c1)N(C)/C(=c1\s/c(=C3\SC(=S)N(C)C3=O)n(C)c1=O)S2`, the inhibition was 17.4% (inactive). In the case of `CN(C)c1ncc(CN2CCC(O)(c3ccccc3F)CC2)cn1`, the inhibition is 5.6% (inactive). Regarding `Cc1cc(C)cc(NC(=O)CSc2nc3c(c(=O)n(C)c(=O)n3C)n2C(C)C)c1`, the inhibition is 5.34% (inactive). The figure for `COc1cc(/C=N/Nc2nc3ccccc3s2)ccc1O` is 16.7% (inactive); for `O=C(O)[C@@H]1CS[C@]2(CCCN(Cc3ccccc3)C2)N1` it is 46.7% (active).

Regarding `CC(C)(C)c1cnnn1-c1ccc(S(N)(=O)=O)cc1`, the inhibition was 3.83% (inactive). Take `CC1=CC(C)(C)N(C(=O)CSc2nccn2C)c2cc(C)ccc21`: the inhibition is 17.5% (inactive). The figure for `Cc1ccc(-c2cc(N)c(=O)n(CC(=O)N3c4ccccc4CC3C)n2)o1` (centres undefined) is 9.35% (inactive); for `O=C(NCc1ccccc1)C(=O)c1c[nH]c2ccccc12` it is 12.1% (inactive); for `O=c1[nH]c2ccccc2n2c(-c3ccccc3)nnc12` it is 82.1% (active). Consider `Cc1c(NC(=O)c2cc(-c3ccc(Cl)s3)nc3ccccc23)c(=O)n(-c2ccccc2)n1C`, for which the inhibition is 13.1% (inactive). The figure for `CNc1ncnc2c1ncn2[C@@H]1O[C@H](CO)[C@H](O)C1O` (some centres undefined) is 13.5% (inactive); for `O=C(NCc1noc(-c2ccccc2)n1)c1cc(-c2ccccn2)n[nH]1` it is 4.63% (inactive); for `CC(C)OCCCNC(=O)c1cc(Sc2ccc(F)cc2)nc2ccccc12` it is 8.64% (inactive). `CCOc1ccc2[nH]c(=O)c(CN(Cc3ccc4c(c3)OCO4)C(=O)Nc3ccc(C)cc3)cc2c1`: the inhibition is 10.3% (inactive).

In the case of `COc1ccccc1OCC(O)Cn1c(=N)n(C)c2ccccc21` (centres undefined), the inhibition is 8.65% (inactive). For `COc1ccc2[nH]c(=O)c(CN(Cc3cccnc3)S(=O)(=O)c3ccccc3F)cc2c1` the value was 45.8% (active); for `COc1ccc(Nc2ncnc3sc(-c4ccccc4)cc23)c(OC)c1`, 15.7% (inactive). Turning to `O=C(Nc1ccccc1Cl)/C(Cl)=C(\Cl)S(=O)c1ccccc1` (centres undefined), the inhibition was 57.5% (active).

In the case of `COC(=O)c1ccc(-n2nnnc2SCC(=O)NCc2cccs2)cc1`, the inhibition is 10.1% (inactive). As for `CCN1CCN(CCNC(=O)c2ccc(/C=C3/Sc4ccccc4N(Cc4cccc(C)c4)C3=O)cc2)CC1`, the inhibition is 15.1% (inactive). Regarding `O=C1C=CC(=O)N1c1ccc(N2CCCCC2)cc1`, the inhibition was 106% (active).

As for `CCOc1ccc2nc(SCC(=O)OC(C)C)c(C#N)cc2c1`, the inhibition was 10.9% (inactive). As for `Cc1ccc(-n2ccc(=O)c(C(=O)O)n2)cc1`, the inhibition was 11.4% (inactive). With `CCc1nnc(NC(=O)CSc2nnnn2-c2ccc(F)cc2)s1`, the inhibition is 7.48% (inactive). Turning to `C/C(Cl)=C\CSc1nc(N2CCOCC2)c2c(c1C#N)CC(C)(C)OC2`, the inhibition was 9.2% (inactive).

In the case of `COc1ccc2[nH]c3ccc(OC)cc3c2c1`, the inhibition is 6.17% (inactive). On to `CC(C)n1c(SCC(=O)N(Cc2ccccc2)C(C)(C)C)nc2c1c(=O)n(C)c(=O)n2C`, for which the inhibition was 9.83% (inactive). The figure for `CCOc1ccc2nc(NC(=O)c3ccc(NC(C)=O)cc3)sc2c1` is 11.4% (inactive); for `C=CCn1c(NC)nc2c1c(=O)n(C)c(=O)n2C` it is 7.03% (inactive); for `CCOC(=O)c1c(-c2ccc(C)cc2C)csc1NC(=O)CSc1nnnn1C` it is 44.2% (active). Regarding `CCCC(c1nnnn1C1CCCCC1)N1CCN(c2ccccc2)CC1` (centres undefined), the inhibition is 5.51% (inactive). For the compound `CCOC(=O)N1CCN(C(=O)COc2ccc(Cl)cc2C)CC1`, the inhibition was 12.7% (inactive). On to `Cc1[nH]c2ccc(-c3nnc(SCCC#N)n3C)cc2c1C`, for which the inhibition is 10.1% (inactive). For `COc1ccc(CNc2sc3c(c2C(=O)Nc2ccccc2OC)CCC3)cc1`, the inhibition is 8.59% (inactive). Regarding `COc1ccc2cc(C#N)c(SCC(=O)Nc3ccccc3Br)nc2c1`, the inhibition is 27% (inactive). Consider `CC(=O)C(C)n1c(CN2CCC(C)CC2)nc2c1c(=O)n(C)c(=O)n2C` (centres undefined), for which the inhibition was 7.13% (inactive).

On to `CCn1c(C)cc2cc(NC(=O)CCCn3nc(C)cc3C)ccc21`, for which the inhibition is 6.1% (inactive). Consider `Cc1ccc2[nH]c(=O)c(CN(Cc3ccccc3Cl)C(=O)N3CCCC3)cc2c1`, for which the inhibition was 11.3% (inactive).

Regarding `COC(=O)/C=C\C(=O)Nc1cccc([N+](=O)[O-])c1`, the inhibition was 113% (active). As for `Clc1ccc(Nc2nc3nonc3n3nnnc23)cc1`, the inhibition was 91.1% (active). As to `Cc1cc2c(cc1C)NC1=C(N2)O[C@H](c2c[nH]c3ccc(COc4ccccc4)cc23)C1=O`, the inhibition was 56.3% (active). On to `CCc1c(-c2ccccc2)nc(N)c(C#N)c1-c1cccs1`, for which the inhibition was 5.93% (inactive).

With `Cn1c(=O)c2c([nH]c(=O)n2Cc2cccc3ccccc23)n(C)c1=O`, the inhibition was 11.4% (inactive).

With `O=C(Nn1c(-c2ccccc2)nc2ccccc2c1=O)c1ccc([N+](=O)[O-])cc1`, the inhibition is 6.91% (inactive).

On to `CCN1/C(=C\c2ccc3ccccc3[n+]2CC)Sc2cc(C)ccc21`, for which the inhibition was 88.5% (active). Regarding `C/C(N[O-])=C(\C)[N+]([O-])=[Co].CC(=N\[O-])/C(C)=N/[O-].[CH2-]CCN1CCOCC1.c1ccncc1`, the inhibition is 42.1% (active). Take `CCc1ccc2nc3sc(C(=O)NCc4ccc5c(c4)OCO5)c(N)c3cc2c1`: the inhibition was 13.9% (inactive). On to `N#CCN1CCN(c2ncnc3sc4c(c23)CCCC4)CC1`, for which the inhibition is 12.8% (inactive).

For `CCN1/C(=C/C(=S)Nc2ccccc2)Sc2ccccc21`, the inhibition was 11.8% (inactive). As to `Cc1cccc2cc(CN(Cc3cccs3)Cc3nnnn3C3CCCCC3)c(=O)[nH]c12`, the inhibition was 2.93% (inactive). For `C(=N/N1CCN(c2ccccc2)CC1)/c1cccs1` the value was 6.51% (inactive). On to `O=C(COC(=O)c1cccs1)Nc1ccccc1Cl`, for which the inhibition is 5.7% (inactive).

Regarding `OC[C@@H]1O[C@H](n2cnc3c(SCc4ccccc4)ncnc32)[C@H](O)[C@H]1O`, the inhibition is 48.2% (active).

Regarding `CCC(c1nnnn1C(C)(C)C)N(Cc1ccccc1)Cc1cc2ccc(C)cc2[nH]c1=O` (centres undefined), the inhibition is 5.18% (inactive).

On to `CC1CCN(C(=O)CN(C)S(=O)(=O)c2ccc(F)cc2)CC1`, for which the inhibition was 7.13% (inactive).
